From the supplement of paper PMC10981050
Where a name gives a salt, the structure may show the parent alone.

Each molecule was assayed on K562 (assay: cell viability relative to vehicle control; higher = less cytotoxic). Settings: 10 µM; SRSF2 genotype: SRSF2 wt/wt.
Outline: (§1)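 Screening covered the Selleck bioactive, kinase and epigenetic probe libraries, less identity-inconsistent compounds, on CRISPR-edited mutant clones and isogenic wild-type clones of four leukaemia lines. Cells, at 2000 per well in 50 µL medium, received a single 10 µM acoustically dispensed dose. After 48 h the supernatant was removed and CellTiter-Glo luminescence was read. Viability was analysed in Genedata Screener as percent of the on-plate vehicle control.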

| Compound | cell viability [%] |
| --- | --- |
| CO[C@@]1(NC(=O)CSC[C@@H](N)C(=O)O)C(=O)N2C(C(=O)O)=C(CSc3nnnn3C)CS[C@@H]21 [Cefminox Sodium] | 99 |
| CNC[C@H](O)[C@@H](O)[C@H](O)[C@H](O)CO [Meglumine] | 107 |
| CCCCCCCCCCCCCC(=S)NCCCC[C@H](NC(=O)OCc1ccccc1)C(=O)Nc1ccccc1 [Thiomyristoyl] | 81.9 |
| Cc1cc(C(=O)NOCCO)c(Nc2ccc(I)cc2F)n(C)c1=O | 84.6 |

What follows are molecules tested on MARIMO in the same assay as above. Settings: 10 µM; SRSF2 genotype: SRSF2 P95H/wt.
Outline: as §1

| Compound | cell viability [%] |
| --- | --- |
| Cc1cc(=O)oc2c(C=O)c(O)ccc12 | 99 |
| Cc1oncc1C(=O)Nc1ccc(C(F)(F)F)cc1 [Leflunomide] | 94.9 |
| CCn1c(C(=O)N(C2CC2)C2CC2)cc2c3c(ncn3C)c(Nc3cc(C)n(C)n3)nc21 | 108 |
| CC(/C=C1\SC(=S)N(CC(=O)O)C1=O)=C\c1ccccc1 [Epalrestat] | 104 |
| O=c1[nH]c(=O)n(C2CCCO2)cc1F (centres undefined) | 96.4 |
| CC(C(=O)O)c1ccc2c(c1)Cc1cccnc1O2 (centres undefined) [Pranoprofen] | 110 |
| CC1C(=O)OC2C(O)C34C5CC(C(C)(C)C)C36C(OC(=O)C6O)OC4(C(=O)O5)C12O (centres undefined) [Ginkgolide B] | 111 |
| Cc1nc(N(C)C(=O)Cc2ccc(-c3ccccn3)cc2)sc1S(N)(=O)=O [Pritelivir (BAY 57-1293)] | 103 |
| N[C@@H]1CCCN(c2c(/C=C3\SC(=O)NC3=O)cccc2-c2ccccc2)C1 | 83.9 |
| CCCCNc1ncc(-c2ccc(CN3CCOCC3)cn2)c(NC2CCC(O)CC2)n1 (centres undefined) | 60.7 |
| CCCc1cc(C(N)=S)ccn1 [Protionamide (Prothionamide)] | 98.8 |
| CC(C(=O)O)c1ccc2c(c1)CC(=O)c1ccccc1S2 (centres undefined) [Zaltoprofen] | 96.8 |
| COc1ccc2cc1Oc1ccc(cc1)C[C@H]1c3c(cc4c(c3Oc3cc5c(cc3OC)CCN(C)[C@@H]5C2)OCO4)CCN1C [Cepharanthine] | 57.9 |
| CC(COc1ccccc1Cc1ccccc1)N1CCCCC1 (centres undefined) [Benproperine phosphate] | 70.4 |
| Nc1nonc1C(=Nc1ccc(F)c(Cl)c1)NO | 92 |
| CC(C)N(CCC(=O)c1ccc2ccccc2c1)Cc1ccccc1 | 0.57 |
| O=C(NCCN1CCOCC1)c1ccc(Cl)cc1 | 101 |
| CCS(=O)(=O)CCn1c([N+](=O)[O-])cnc1C [Tinidazole] | 96.6 |
| CCOc1ccc(Cc2cc([C@]34OC[C@](CO)(O3)[C@@H](O)[C@H](O)[C@H]4O)ccc2Cl)cc1 [Ertugliflozin] | 104 |
| OC[C@H]1O[C@@](CO)(O[C@H]2O[C@H](CO)[C@@H](O)[C@H](O)[C@H]2O)[C@@H](O[C@H]2O[C@H](CO)[C@@H](O)[C@H](O)[C@H]2O)[C@@H]1O [Melezitose] | 99 |

| Compound | cell viability [%] |
| --- | --- |
| O=C(O)CCCC[C@@H]1SC[C@@H]2NC(=O)N[C@@H]21 [Biotin (Vitamin B7)] | 104 |
| Cc1nnc(C(=O)NC(C)(C)c2nc(C(=O)NCc3ccc(F)cc3)c(O)c(=O)n2C)o1 [Raltegravir (MK-0518)] | 95.8 |
| CCOC(=O)C=Cc1ccc(OC)cc1 [Ethyl 4-Methoxycinnamate] | 81.3 |
| CCNC(=O)[C@@H]1CCCN1C(=O)[C@H](CCCN=C(N)N)NC(=O)[C@H](CC(C)C)NC(=O)[C@@H](CC(C)C)NC(=O)[C@H](Cc1ccc(O)cc1)NC(=O)[C@H](CO)NC(=O)[C@H](Cc1c[nH]c2ccccc12)NC(=O)[C@H](Cc1cnc[nH]1)NC(=O)[C@@H]1CCC(=O)N1 [S3718 Leuprolide Acetate.cdx] | 110 |
| CCCCOc1ccc(C(=O)Nc2ccc(F)cc2F)cc1 | 75.4 |
| O=C(NC1CCN(CCCCC2(C(=O)NCC(F)(F)F)c3ccccc3-c3ccccc32)CC1)c1ccccc1-c1ccc(C(F)(F)F)cc1 [Lomitapide Mesylate] | 0.5 |
| NC(=O)c1cccc(N)c1 [INO-1001 (3-Aminobenzamide)] | 99.5 |
| C=CC(=O)Nc1cc(N2CCN(CC)CC2)ccc1Nc1cc(N(C)C(=O)Nc2c(Cl)c(OC)cc(OC)c2Cl)ncn1 | 37.6 |
| COc1cc(C(=O)NC2CCCNC2)cc(OC)c1OC (centres undefined) [Troxipide] | 102 |
| FC(F)(F)Oc1ccc(-c2ccc3nnc(C(F)(F)F)n3c2)cc1 | 95.7 |
| C[Si](C)(C)CCOCn1ccc2c(-c3cn[nH]c3)ncnc21 | 98.6 |
| CCCNC(=O)Nc1ccc(Oc2ncnc3cc(OC)c(OC)cc23)cc1Cl | 108 |
| Cc1nc(=O)c2cc(CN(C)c3ccc(C(=O)N[C@@H](CCC(=O)O)C(=O)O)s3)ccc2[nH]1 [Raltitrexed (Tomudex)] | 94.3 |
| Cc1ccc(C)c(OCCCC(C)(C)C(=O)O)c1 [Gemfibrozil (Lopid)] | 107 |
| O=C1OC(COc2ccccc2[N+](=O)[O-])CC1Cc1ccccc1 (centres undefined) | 93.5 |
| CCC(=O)O[C@@H]1CC(=O)O[C@H](C)C/C=C/C=C/[C@H](O)[C@H](C)C[C@H](CC=O)[C@H](O[C@@H]2O[C@H](C)[C@@H](O[C@H]3C[C@@](C)(O)[C@@H](OC(=O)CC)[C@H](C)O3)[C@H](N(C)C)[C@H]2O)[C@H]1OC [Midecamycin] | 89.3 |
| CO[C@@]1(NC(=O)CSC[C@@H](N)C(=O)O)C(=O)N2C(C(=O)O)=C(CSc3nnnn3C)CS[C@@H]21 [Cefminox Sodium] | 105 |
| CNC[C@H](O)[C@@H](O)[C@H](O)[C@H](O)CO [Meglumine] | 108 |
| CCCCCCCCCCCCCC(=S)NCCCC[C@H](NC(=O)OCc1ccccc1)C(=O)Nc1ccccc1 [Thiomyristoyl] | 81.4 |
| Cc1cc(C(=O)NOCCO)c(Nc2ccc(I)cc2F)n(C)c1=O | 43.3 |
